The source of these data is PubChem BioAssay AID1159554 (Broad Institute, 2015).

Several values for one entry are separate records, joined by “and”; a condition that tells them apart may be missing. Equal values may be shown once. Out of some 94,000 compounds screened, about 2,100 (2.2%) were called active. Rule as the data show it: active = activity change below about -80%; inconclusive = no clear call, values can overlap the other calls; inactive = above that. What follows is part of a selection rich in actives, with near analogues and random picks from the rest.

This assay can be described thus: P. falciparum Dd2 growth inhibitors, primary screen, SYBR Green fluorescence, single dose replicates (AID 1159554). The following applies: 72 h, at 10 µM, active compounds read low.
For `C[C@@H](NC(=O)C[C@H]1CC[C@H]2[C@@H](COC[C@@H](O)CN2C(=O)Nc2ccccc2)O1)c1ccccc1`, the activity change is 8.13% (inactive).
`C[C@@H]1CCCCO[C@H](CN(C)C(=O)NC2CCCCC2)[C@H](C)CN([C@@H](C)CO)C(=O)c2cc(NC(=O)Nc3ccc(F)cc3)ccc2O1`: the activity change was -11.4% (inactive).
Then `Cc1noc(C)c1S(=O)(=O)Nc1ccc2c(c1)C(=O)N([C@@H](C)CO)C[C@@H](C)[C@H](CN(C)C(=O)Nc1cccc3ccccc13)OCCCC[C@H](C)O2`, with -39% (inactive); and `O=C(N[C@@H]1C=C[C@@H](CC(=O)N2CCOCC2)O[C@H]1CO)c1ccccn1`, with 35.5% (inactive).
Then `C[C@@H]1CN([C@H](C)CO)C(=O)c2c(c3ccccc3n2C)-c2ccccc2CO[C@@H]1CN(C)Cc1ccc(F)cc1`, with -64.4% (inactive); and `CCC(=O)N1CC2(C1)CN(Cc1nccs1)[C@@H](CO)c1c2c2ccc(OC)cc2n1C`, with 3.74% (inactive).
As for `COc1cccc(CNC(=O)C[C@@H]2C=C[C@@H](NC(=O)C3CCC3)[C@@H](CO)O2)c1`, the figure is 37.9% (inactive); as for `C[C@@H]1CCCCO[C@H](CN(C)C(=O)Nc2cccc3ccccc23)[C@H](C)CN([C@@H](C)CO)C(=O)c2cc(NC(=O)CCCN(C)C)ccc2O1`, 0.619% (inactive).
As to `C[C@H]1CN([C@@H](C)CO)C(=O)Cc2cc(NS(=O)(=O)c3ccccc3)ccc2O[C@H]1CN(C)Cc1ccc(C(=O)Nc2ccccc2N)cc1`, the activity change is -77.2% (inactive).
As for `COc1ccc2c3c([nH]c2c1)[C@H](CO)N(Cc1ccccc1OC)CC31CCN(S(=O)(=O)c2ccccc2)CC1`, the figure is -79.1% (inactive); as for `COc1ccc2c3c([nH]c2c1)[C@H](CO)N(S(=O)(=O)c1cn(C)cn1)CC31CCN(CC2CC2)CC1`, 1.53% (inactive); as for `C/C=C/c1ccc2c(c1)[C@H]1[C@H](CCN1S(=O)(=O)c1cn(C)cn1)[C@H](CO)N2`, -1.2% (inactive).
On to `C[C@@H]1CN([C@H](C)CO)C(=O)c2cc(Br)cnc2O[C@@H]1CN(C)Cc1cncnc1`, for which the activity change was 25.3% (inactive).
Then `CN1C(=O)c2cc(NC(=O)C3CCOCC3)ccc2OC[C@@H]2O[C@@H](CC(=O)NCC3CC3)CC[C@@H]21`, with 6.17% (inactive); and `C/C=C/c1ccccc1[C@@H]1[C@@H](C#N)N(c2nc(CC)cs2)[C@@H]1CO`, with -18.3% (inactive).
As for `COc1cccc(C#Cc2cnc3c(c2)C(=O)N([C@@H](C)CO)C[C@H](C)[C@@H](CN(C)C(C)=O)O3)c1`, the figure is -15.1% (inactive); as for `N#Cc1cccc(-c2ccc(C3[C@H]4CNC[C@@H]3N4S(=O)(=O)c3ccc(-c4ccccc4)cc3)cc2)c1` (stereo partly specified), 14.1% (inactive) and -40.8% (inactive); as for `COCC(=O)Nc1ccc2c(c1)C(=O)N(C)[C@H]1CC[C@@H](CC(=O)Nc3cn(C)nc3C)O[C@@H]1CO2`, -1.96% (inactive).
As for `C[C@@H]1CCCCO[C@@H](CN(C)C(=O)NC2CCCCC2)[C@H](C)CN([C@@H](C)CO)C(=O)c2cc(NC(=O)Nc3ccc(F)cc3)ccc2O1`, the figure is 7.58% (inactive); as for `CCCN(C)C[C@H]1OCCCC[C@H](C)Oc2ccc(NS(=O)(=O)c3ccc(C)cc3)cc2C(=O)N([C@@H](C)CO)C[C@H]1C`, -65.3% (inactive).
Regarding `COc1ccccc1S(=O)(=O)N1C[C@@H](O)COC[C@H]2O[C@H](CC(=O)O)CC[C@@H]21`, the activity change was -3.23% (inactive).
As for `CCCN(C)C[C@@H]1Oc2cc(-c3cccc(C#N)c3)ccc2S(=O)(=O)N([C@@H](C)CO)C[C@@H]1C`, the figure is -82.2% (active).
As to `C[C@@H]1CN([C@H](C)CO)C(=O)c2cccc(NC(=O)Nc3cccc4ccccc34)c2O[C@@H]1CN(C)C(=O)Nc1ccc(F)cc1`, the activity change was -95.3% (active).
As for `O=S(=O)(NC[C@H]1[C@@H](c2ccccc2)[C@@H](CO)N1CC1CC1)c1ccccc1`, the figure is 10.7% (inactive).
As for `COc1ccc2c3c([nH]c2c1)[C@H](CO)N(Cc1ccccc1)CC31CCN(C(=O)c2ccccn2)CC1`, the figure is -83.5% (active); as for `Cc1ccc(S(=O)(=O)N(C)C[C@H]2OCCCC[C@H](C)Oc3ccc(NS(=O)(=O)c4c(C)noc4C)cc3C(=O)N([C@H](C)CO)C[C@@H]2C)cc1`, -35.7% (inactive).
Then `CCS(=O)(=O)N1CCC2(CC1)CN(S(=O)(=O)c1ccc(C)cc1)[C@H](CO)c1[nH]c3cc(OC)ccc3c12`, with -53.4% (inactive); and `CC(C)NC(=O)N(C)C[C@@H]1OCCCC[C@@H](C)Oc2ccc(NC(=O)Cc3ccccc3)cc2C(=O)N([C@H](C)CO)C[C@H]1C`, with -13.3% (inactive); and `COc1ccccc1C#Cc1ccc([C@@H]2[C@H](CO)N3CCCCN(C(=O)C4CCCC4)C[C@@H]23)cc1`, with -47.8% (inactive).
Consider `COCC(=O)N1CC2(C1)[C@@H](c1ccc(-c3cccc(F)c3)cc1)[C@@H](CO)N2C(=O)COC`, for which the activity change is 13.9% (inactive).
`Cc1cc(C(=O)Nc2cccc3c2O[C@@H](CN(C)Cc2ccc(C(=O)Nc4ccccc4N)cc2)[C@H](C)CN([C@@H](C)CO)C3=O)n(C)n1`: the activity change is -84.4% (active).
As for `CN1c2ccc(C3=CCCCC3)cc2[C@@H]2[C@@H](CCN2C(=O)Nc2cc(F)ccc2F)[C@@H]1CO`, the figure is -41.1% (inactive); as for `C[C@@H]1CN([C@@H](C)CO)C(=O)Cc2cc(NC(=O)C3CCCCC3)ccc2O[C@@H]1CN(C)Cc1ccc(-c2ccccc2)cc1`, -20.2% (inactive).
Then `C[C@H]1CN([C@@H](C)CO)S(=O)(=O)c2ccc(-c3cccc(C#N)c3)cc2O[C@H]1CN(C)CC1CC1`, with -83.2% (active); and `C[C@H]1CN([C@@H](C)CO)C(=O)c2c(c3ccccc3n2C)-c2ccccc2CO[C@@H]1CN(C)C(=O)Nc1ccnc(N2CCOCC2)c1`, with -58.1% (inactive); and `C[C@H](CO)N1C[C@H](C)[C@@H](CN(C)CC2CC2)OCCCC[C@H](C)Oc2ccc(NC(=O)Nc3ccccc3)cc2C1=O`, with 3.68% (inactive).
Then `CCCNC(=O)[C@@H]1[C@@H](CO)[C@@H]2Cn3c(ccc(-c4cccc(OC)c4)c3=O)[C@H]1N2C(=O)NCCC`, with 8.98% (inactive); and `Cc1nc(N2[C@H](CO)[C@H](c3ccccc3)[C@H]2CNCC2CCCCC2)sc1C`, with -96.4% (active); and `O=C(NC[C@H]1CC[C@@H]2[C@@H](CN2S(=O)(=O)c2ccccc2F)O1)C1CCCCC1`, with 81.8% (inactive).
Regarding `CC(C)NC(=O)Nc1cccc2c1O[C@H](CN(C)CC1CCCCC1)[C@H](C)CN([C@H](C)CO)C2=O`, the activity change is -26.3% (inactive).
As for `C[C@H]1CN([C@@H](C)CO)C(=O)c2ccccc2-c2ccccc2CO[C@@H]1CN(C)S(=O)(=O)c1ccc(C(F)(F)F)cc1`, the activity change was -83.7% (active).
Then `C[C@@H]1CCCCO[C@H](CN(C)Cc2ccc(Cl)c(Cl)c2)[C@@H](C)CN([C@@H](C)CO)C(=O)c2cc(NC(=O)Nc3ccccc3)ccc2O1`, with -83% (active); and `COc1ccc(CN(C)C[C@@H]2OCCCC[C@@H](C)Oc3ccc(NC(=O)Nc4ccc(OC)cc4)cc3C(=O)N([C@@H](C)CO)C[C@@H]2C)cc1`, with -76.5% (inactive); and `Cc1ccc(S(=O)(=O)Nc2ccc3c(c2)C(=O)N([C@H](C)CO)C[C@@H](C)[C@@H](CN(C)C)OCCCC[C@@H](C)O3)cc1`, with -28.5% (inactive).
As to `CN(C)CC#Cc1ccc([C@@H]2[C@H](CO)N3CCCCN(C(=O)Nc4ccc(F)cc4)C[C@@H]23)cc1`, the activity change was -18.7% (inactive).
Then `Cc1noc(C)c1S(=O)(=O)Nc1ccc2c(c1)C(=O)N([C@@H](C)CO)C[C@@H](C)[C@H](CN(C)S(=O)(=O)c1ccc(Cl)cc1)OCCCC[C@H](C)O2`, with -80.6% (active); and `C[C@H]1CN([C@@H](C)CO)S(=O)(=O)c2ccc(C#Cc3ccccc3F)cc2O[C@@H]1CN(C)C(=O)c1ccc2c(c1)OCO2`, with -86.6% (active).
Then `C[C@@H]1CN([C@H](C)CO)S(=O)(=O)c2ccc(C3=CCCC3)cc2O[C@H]1CN(C)C(=O)Nc1ccc2c(c1)OCO2`, with -57.4% (inactive); and `C[C@@H]1CN([C@H](C)CO)C(=O)c2cc(NC(=O)Nc3ccc(F)cc3)ccc2O[C@@H](C)CCCCO[C@H]1CN(C)Cc1ccc(Cl)c(Cl)c1`, with -77.2% (inactive); and `CCNC(=O)[C@H]1[C@H](CO)[C@H]2Cn3c(ccc(C4=CCCC4)c3=O)[C@@H]1N2S(=O)(=O)c1cn(C)cn1`, with 21.7% (inactive).
As for `COCC(=O)N1CCC2(CC1)CN(C(=O)Nc1ccccc1F)[C@@H](CO)c1c2c2ccc(OC)cc2n1C`, the figure is -32.4% (inactive).
